Assay [1] is described as follows: ATG_ISRE_CIS: Attagene CIS-FACTORIAL HepG2 Assay for human Interferon Regulatory Factor 1 (IRF1) binding to an Interferon-Stimulated Response Element (ISRE) (AID 2282948). To be noted: HepG2 ISRE cis-reporter (Attagene), mRNA transcription readout; actives raise or lower the signal. The gist of the method:
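Endogenous transcription factor activity read as reporter transcript abundance via RT-PCR and capillary electrophoresis. HepG2 cells transiently transfected, 24 h chemical exposure. Gain or loss fitted against DMSO baseline.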

Assay [2] is described as follows: ATG_M_32_CIS: Attagene CIS-FACTORIAL HepG2 Assay for M32 Transcription Factor (Internal Marker) (AID 2282949).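 Also: background control marker of the multiplexed CIS panel rather than a real target.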 Particulars: HepG2 Attagene cis-factorial M32 reporter, mRNA; actives raise or lower the signal. The gist of the method: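 HepG2 transfectants (cis-regulated reporter transcription units) dosed 24 h. Reporter mRNA by RT-PCR plus CE, analysed as gain or loss relative to DMSO.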

A short description of assay [3]: ATG_M_06_CIS: Attagene CIS-FACTORIAL HepG2 Assay for M06 Transcription Factor (Internal Marker) (AID 2282950). To be noted: HepG2 Attagene CIS-FACTORIAL M06 internal marker reporter; actives raise or lower the signal. The gist of the method:
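Steps: transfect HepG2 with multiplexed cis-element reporter constructs; dose chemical 24 h; extract RNA with DNase treatment; reverse-transcribe, PCR-amplify, 6-FAM label, HpaI digest; separate fragments by capillary electrophoresis. Activity fitted both directions versus DMSO.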

Assay [4] addresses Hypoxia-inducible factor 1-alpha (Homo sapiens) (UniProt Q16665). The experiment in a line: ATG_HIF1a_CIS: Attagene CIS-FACTORIAL HepG2 Assay for human Hypoxia Inducible Factor 1 (HIF1A) (AID 2282951). Particulars: HepG2 Attagene cis-factorial HIF1a reporter transcription; actives raise or lower the signal. The essentials: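 Transient MRTU transfection of human HepG2 liver cells, 24 h compound treatment, then total RNA isolation, oligo(dT) reverse transcription, PCR amplification, fluorescent labelling and capillary electrophoresis of reporter fragments. Gain or loss relative to DMSO.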

Assay [5] concerns the target Hepatocyte nuclear factor 6 (Homo sapiens) (UniProt Q9UBC0). The experiment in a line: ATG_HNF6_CIS: Attagene CIS-FACTORIAL HepG2 Assay for human Hepatocyte Nuclear Factor 6 (HNF6) (AID 2282952). To be noted: HepG2 Attagene cis-factorial HNF6 reporter transcription; actives raise or lower the signal. The gist of the method:
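Activity values derive from bidirectional fitting against DMSO of reporter mRNA levels, measured by capillary electrophoresis of labelled RT-PCR products from HepG2 cells exposed 24 h.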

Assay [6] addresses Heat shock factor protein 1 (Homo sapiens) (UniProt Q00613). The experiment in a line: ATG_HSE_CIS: Attagene CIS-FACTORIAL HepG2 Assay for human Heat Shock Transcription Factor 1 (HSE) (AID 2282953). To be noted: HepG2 HSE cis-reporter, Attagene RNA transcription; actives raise or lower the signal. The essentials: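 Cells were transfected with cis-element-driven reporter constructs, dosed for 24 h, then total RNA was reverse-transcribed and reporter cDNA amplified, FAM-labelled and digested with HpaI. Fragments were resolved by capillary electrophoresis; gain or loss was fitted against DMSO.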

A short description of assay [7]: ATG_MRE_CIS: Attagene CIS-FACTORIAL HepG2 Assay for human Metal Responsive Element (MRE) (AID 2282954). Particulars: HepG2 MRE cis-reporter transcription, Attagene multiplex; actives raise or lower the signal. The essentials: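 Endogenous MRE-dependent transcription read as reporter mRNA in transiently transfected human HepG2 cells at 24 h. RNA reverse-transcribed, PCR-amplified, labelled and resolved by capillary electrophoresis; gain or loss relative to DMSO.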

Assay [8] in a line: ATG_PBREM_CIS: Attagene CIS-FACTORIAL HepG2 Assay for human Phenobarbital-responsive Enhancer Module (PBREM) (AID 2282955). Particulars: HepG2 PBREM cis-reporter, Attagene multiplexed transcription; actives raise or lower the signal. The essentials: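 Endogenous transcription factors in human liver HepG2 cells drive a PBREM cis-element reporter, whose transcript level after 24 h treatment is quantified by RT-PCR with capillary electrophoresis; activity fitted in both directions against DMSO.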

Assay [9] can be described thus: ATG_PXRE_CIS: Attagene CIS-FACTORIAL HepG2 Assay for human Pregnane X Receptor Element (PXRE) (AID 2282957). To be noted: HepG2 Attagene CIS-FACTORIAL PXRE reporter, mRNA; actives raise or lower the signal. The gist of the method:
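Fluorescent capillary electrophoresis of amplified reporter cDNA gave the signal, collected 24 h after dosing HepG2 cells that held transfected cis-element reporter constructs.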

Assay [10] is described as follows: ATG_PPRE_CIS: Attagene CIS-FACTORIAL HepG2 Assay for human Peroxisome Proliferator-activated Response Element (PPRE) (AID 2282958). To be noted: HepG2 PPRE cis-element reporter, Attagene transcription factor profiling; actives raise or lower the signal. The gist of the method: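 HepG2, transient MRTU transfection (cis promoter elements, endogenous TFs). 24 h dosing. RNA → oligo(dT) RT → PCR → 6-FAM primer extension → HpaI digest → CE. Bidirectional fit vs DMSO.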

Assay [11] is described as follows: ATG_RORE_CIS: Attagene CIS-FACTORIAL HepG2 Assay for human RAR-related Orphan Receptor Element (RORE) (AID 2282959). Particulars: HepG2 Attagene cis-factorial RORE reporter, mRNA; actives raise or lower the signal. The gist of the method:
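Transient MRTU transfection of human HepG2 liver cells (FuGene 6); 24 h compound exposure; TriZol RNA, oligo(dT) RT, PCR, FAM labeling, HpaI cut, CE fragment analysis. DMSO = negative control/baseline.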

Assay [12] is described as follows: ATG_Sox_CIS: Attagene CIS-FACTORIAL HepG2 Assay for human SRY-box transcription factor (SOX) (AID 2282960). Particulars: HepG2 Attagene cis-factorial SOX reporter, mRNA; actives raise or lower the signal. The essentials: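 Endogenous factor activity in human liver HepG2 cells carrying transfected cis-regulated reporter units. RNA taken 24 h post-dose, reverse-transcribed, PCR-amplified and sized by capillary electrophoresis. Gain or loss of signal fitted relative to DMSO.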

The target in assay [13] is Transcription factor Sp1 (Homo sapiens) (UniProt P08047). The experiment in a line: ATG_Sp1_CIS: Attagene CIS-FACTORIAL HepG2 Assay for human Specificity Protein 1 (Sp1) (AID 2282961). To be noted: HepG2 Sp1 cis-reporter transcription, actives raise or lower the signal. The essentials: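 Transient MRTU-transfected HepG2, 24 h compound exposure. Total RNA → oligo(dT) RT → PCR of reporter → 6-FAM primer extension → HpaI digest → CE. Endpoint fitted both directions vs DMSO.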

Assay [14] in a line: ATG_SREBP_CIS: Attagene CIS-FACTORIAL HepG2 Assay for human Sterol Regulatory Element Binding (SREBP) (AID 2282962). Particulars: HepG2 Attagene cis-factorial SREBP reporter, mRNA; actives raise or lower the signal. The essentials:
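Endogenous SREBP activity read as cis-element-driven reporter transcript in transiently transfected HepG2, 24 h post-dosing; quantified via RT-PCR plus capillary electrophoresis of fluorescent fragments. Gain or loss of signal fitted relative to DMSO baseline.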

The target of assay [15] is Signal transducer and activator of transcription 3 (Homo sapiens) (UniProt P40763). In words: ATG_STAT3_CIS: Attagene CIS-FACTORIAL HepG2 Assay for human Signal Transducer and Activator of Transcription 3 (STAT3) (AID 2282963). To be noted: HepG2, Attagene cis-factorial STAT3 reporter transcription; actives raise or lower the signal. The gist of the method:
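Readout is reporter transcript quantified by RT-PCR and capillary electrophoresis, with 6-FAM primer extension and HpaI digestion. Total RNA is taken 24 h after dosing transiently transfected HepG2 carrying cis-regulated reporter units. Bidirectional fit against DMSO.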

A short description of assay [16]: ATG_TCF_b_cat_CIS: Attagene CIS-FACTORIAL HepG2 Assay for human T-Cell-Factor with beta-catenin (TCF/b-cat) (AID 2282965). Particulars: HepG2 TCF/beta-catenin cis-reporter transcription, actives raise or lower the signal. The essentials: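 Endogenous transcription factor activity is captured through cis-promoter reporter constructs transiently introduced into human HepG2 liver cells. Induced reporter mRNA is measured after 24 h and fitted bidirectionally relative to DMSO.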

A short description of assay [17]: ATG_TAL_CIS: Attagene CIS-FACTORIAL HepG2 Assay for human TAL Basal Promoter (AID 2282966).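 Also: background control endpoint measuring basal TAL promoter reporter mRNA not a specific factor.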 Particulars: HepG2 Attagene cis-factorial TAL promoter reporter; actives raise or lower the signal. The essentials:
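Transiently transfected HepG2 (cis-regulated reporter units), 24 h treatment, mRNA read by fluorescent CE after RT-PCR; bidirectional fit, DMSO baseline.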

The target in assay [18] is Paired box protein Pax-6 (Homo sapiens) (UniProt P26367). The experiment in a line: ATG_Pax6_CIS: Attagene CIS-FACTORIAL HepG2 Assay for human Paired Box 6 (PAX6) (AID 2282956). To be noted: HepG2 CIS-FACTORIAL PAX6 reporter transcription, RNA readout; actives raise or lower the signal. The gist of the method:
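Read-out is reporter transcript level, measured by RT-PCR with fluorescent primer extension and capillary electrophoresis after 24 h dosing of transfected HepG2 cells. Activity in either direction fitted relative to DMSO control.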

The nature of assay [19]: ATG_TA_CIS: Attagene CIS-FACTORIAL HepG2 Assay for human TA Basal Promoter (AID 2282964). To be noted: HepG2 Attagene CIS-factorial TA basal promoter reporter; actives raise or lower the signal. The essentials: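 Steps: transfect HepG2 with MRTUs; dose 24 h; isolate RNA, DNase-treat, reverse-transcribe; PCR and FAM-label reporter cDNA; digest with HpaI 2h at 37 C; run capillary electrophoresis. Activity fitted both directions against DMSO.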

A short description of assay [20]: ATG_GRE_CIS: Attagene CIS-FACTORIAL HepG2 Assay for human Glucocorticoid Response Elements (GRE) (AID 2282947). Particulars: HepG2 GRE cis-reporter, Attagene multiplex mRNA; actives raise or lower the signal. The gist of the method: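 Reporter transcripts read by RT-PCR with capillary electrophoresis fluorescence after a 24 h chemical exposure of HepG2 cells transiently transfected with multiple cis-element reporter units. Gain or loss fitted against DMSO.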

Here are results for seven compounds from PubChem BioAssay (EPA / NIEHS).

Calls of active or inactive are those of the source. The calls were made as follows: active = hit-call score of the fitted dose curve at least 0.9, where 1 is the maximum; inactive = score below 0.9.

Chain of Paired box protein Pax-6 (Homo sapiens) (P26367 whole entry, looked up): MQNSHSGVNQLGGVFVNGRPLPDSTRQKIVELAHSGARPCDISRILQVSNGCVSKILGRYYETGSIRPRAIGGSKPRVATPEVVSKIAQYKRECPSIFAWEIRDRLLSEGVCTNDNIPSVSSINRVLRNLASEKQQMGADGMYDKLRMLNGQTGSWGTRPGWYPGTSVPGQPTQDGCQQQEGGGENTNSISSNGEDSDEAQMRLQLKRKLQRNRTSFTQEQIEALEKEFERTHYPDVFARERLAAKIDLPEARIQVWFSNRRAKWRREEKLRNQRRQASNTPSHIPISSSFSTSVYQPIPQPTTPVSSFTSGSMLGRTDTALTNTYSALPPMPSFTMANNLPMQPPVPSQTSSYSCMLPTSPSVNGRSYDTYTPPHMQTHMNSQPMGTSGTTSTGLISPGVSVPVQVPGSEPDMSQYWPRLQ
Chain of Hypoxia-inducible factor 1-alpha (Homo sapiens) (Q16665 whole entry, looked up, the tested form may be a part): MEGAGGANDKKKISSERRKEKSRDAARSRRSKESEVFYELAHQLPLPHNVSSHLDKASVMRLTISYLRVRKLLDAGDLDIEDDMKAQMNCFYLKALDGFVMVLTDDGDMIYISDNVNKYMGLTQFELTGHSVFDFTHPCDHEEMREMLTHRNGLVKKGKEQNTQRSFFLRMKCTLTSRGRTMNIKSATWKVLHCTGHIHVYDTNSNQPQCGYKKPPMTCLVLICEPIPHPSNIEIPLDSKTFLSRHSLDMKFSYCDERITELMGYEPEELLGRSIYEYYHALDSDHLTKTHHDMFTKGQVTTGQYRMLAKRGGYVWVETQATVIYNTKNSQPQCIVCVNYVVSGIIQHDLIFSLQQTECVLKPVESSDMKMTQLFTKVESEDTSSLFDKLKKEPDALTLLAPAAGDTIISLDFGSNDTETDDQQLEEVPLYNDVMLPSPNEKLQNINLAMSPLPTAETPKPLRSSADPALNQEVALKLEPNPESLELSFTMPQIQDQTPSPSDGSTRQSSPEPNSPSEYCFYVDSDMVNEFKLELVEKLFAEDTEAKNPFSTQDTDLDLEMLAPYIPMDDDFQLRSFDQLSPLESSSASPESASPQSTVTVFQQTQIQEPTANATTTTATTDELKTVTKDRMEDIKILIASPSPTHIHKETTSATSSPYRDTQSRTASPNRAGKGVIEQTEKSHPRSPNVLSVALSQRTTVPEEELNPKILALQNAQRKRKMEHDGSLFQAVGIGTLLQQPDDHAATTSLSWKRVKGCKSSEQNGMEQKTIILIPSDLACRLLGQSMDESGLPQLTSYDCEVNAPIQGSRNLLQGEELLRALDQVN
Chain of Transcription factor Sp1 (Homo sapiens) (P08047 whole entry, looked up): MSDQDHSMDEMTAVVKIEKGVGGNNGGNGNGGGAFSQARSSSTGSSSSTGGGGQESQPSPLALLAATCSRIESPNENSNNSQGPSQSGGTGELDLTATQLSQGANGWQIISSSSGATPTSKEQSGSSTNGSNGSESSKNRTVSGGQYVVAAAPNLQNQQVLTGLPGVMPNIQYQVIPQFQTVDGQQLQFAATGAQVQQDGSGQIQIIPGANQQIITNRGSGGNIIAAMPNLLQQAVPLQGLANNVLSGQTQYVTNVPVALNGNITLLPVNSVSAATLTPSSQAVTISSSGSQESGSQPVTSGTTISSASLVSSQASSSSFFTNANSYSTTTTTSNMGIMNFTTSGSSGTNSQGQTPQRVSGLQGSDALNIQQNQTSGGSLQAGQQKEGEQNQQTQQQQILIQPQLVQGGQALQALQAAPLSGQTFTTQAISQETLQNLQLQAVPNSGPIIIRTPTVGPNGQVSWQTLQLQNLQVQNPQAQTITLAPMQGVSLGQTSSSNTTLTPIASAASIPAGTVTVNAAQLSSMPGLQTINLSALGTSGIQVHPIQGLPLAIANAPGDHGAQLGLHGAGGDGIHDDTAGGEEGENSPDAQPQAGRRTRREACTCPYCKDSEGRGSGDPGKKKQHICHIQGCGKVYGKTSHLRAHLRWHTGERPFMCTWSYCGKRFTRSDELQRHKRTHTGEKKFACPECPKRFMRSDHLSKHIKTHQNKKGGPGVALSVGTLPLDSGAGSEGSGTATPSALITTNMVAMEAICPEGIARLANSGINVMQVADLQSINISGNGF
Chain of Heat shock factor protein 1 (Homo sapiens) (Q00613 whole entry, looked up, the tested form may be a part): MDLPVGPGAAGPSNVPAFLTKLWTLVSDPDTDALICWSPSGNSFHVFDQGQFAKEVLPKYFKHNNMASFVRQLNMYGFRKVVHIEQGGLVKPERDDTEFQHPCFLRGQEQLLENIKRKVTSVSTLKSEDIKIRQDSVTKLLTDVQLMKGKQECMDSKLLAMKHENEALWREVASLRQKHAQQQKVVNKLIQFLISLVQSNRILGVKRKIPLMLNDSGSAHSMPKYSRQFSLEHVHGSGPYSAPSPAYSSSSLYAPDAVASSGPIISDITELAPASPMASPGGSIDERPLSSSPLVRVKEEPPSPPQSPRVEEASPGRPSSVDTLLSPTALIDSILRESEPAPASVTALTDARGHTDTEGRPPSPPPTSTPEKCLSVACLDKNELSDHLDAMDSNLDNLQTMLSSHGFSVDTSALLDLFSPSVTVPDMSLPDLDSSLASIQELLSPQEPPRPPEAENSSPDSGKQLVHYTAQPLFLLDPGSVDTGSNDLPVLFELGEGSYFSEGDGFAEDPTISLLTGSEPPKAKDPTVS
Chain of Hepatocyte nuclear factor 6 (Homo sapiens) (Q9UBC0 whole entry, looked up): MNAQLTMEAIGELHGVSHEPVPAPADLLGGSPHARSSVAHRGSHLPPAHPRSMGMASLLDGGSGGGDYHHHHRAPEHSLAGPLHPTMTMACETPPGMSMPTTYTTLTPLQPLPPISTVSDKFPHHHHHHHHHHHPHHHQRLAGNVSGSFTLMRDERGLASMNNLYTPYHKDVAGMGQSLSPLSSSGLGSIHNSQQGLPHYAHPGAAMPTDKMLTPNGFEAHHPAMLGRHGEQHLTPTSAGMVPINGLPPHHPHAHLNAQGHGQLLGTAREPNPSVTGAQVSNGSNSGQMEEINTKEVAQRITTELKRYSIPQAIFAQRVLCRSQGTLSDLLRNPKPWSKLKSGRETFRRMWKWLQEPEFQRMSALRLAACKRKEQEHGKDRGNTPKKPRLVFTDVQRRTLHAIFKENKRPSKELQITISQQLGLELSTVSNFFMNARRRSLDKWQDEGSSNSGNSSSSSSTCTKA
Chain of Signal transducer and activator of transcription 3 (Homo sapiens) (P40763 whole entry, looked up): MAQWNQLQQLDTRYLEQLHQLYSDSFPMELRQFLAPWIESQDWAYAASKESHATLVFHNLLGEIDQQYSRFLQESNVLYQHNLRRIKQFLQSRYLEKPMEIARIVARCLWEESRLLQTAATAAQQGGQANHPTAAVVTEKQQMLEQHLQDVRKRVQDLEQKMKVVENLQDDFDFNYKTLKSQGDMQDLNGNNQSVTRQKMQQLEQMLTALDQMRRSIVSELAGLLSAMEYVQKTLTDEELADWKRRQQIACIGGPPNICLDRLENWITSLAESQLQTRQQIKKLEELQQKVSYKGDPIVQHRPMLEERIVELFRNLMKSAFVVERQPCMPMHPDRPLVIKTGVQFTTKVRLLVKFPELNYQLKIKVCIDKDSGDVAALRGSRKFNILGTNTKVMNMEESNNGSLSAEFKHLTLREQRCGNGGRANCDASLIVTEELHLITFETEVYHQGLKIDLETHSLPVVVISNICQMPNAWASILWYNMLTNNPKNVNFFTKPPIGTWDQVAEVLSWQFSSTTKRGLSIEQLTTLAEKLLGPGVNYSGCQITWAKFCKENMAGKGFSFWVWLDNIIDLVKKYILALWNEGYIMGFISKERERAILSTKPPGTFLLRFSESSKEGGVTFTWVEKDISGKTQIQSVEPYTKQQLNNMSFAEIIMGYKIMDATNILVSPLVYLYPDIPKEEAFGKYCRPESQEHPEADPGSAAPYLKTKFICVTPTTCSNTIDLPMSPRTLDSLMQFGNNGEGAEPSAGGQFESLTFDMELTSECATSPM

Consider `O=C(O)CO`, for which the call in assay [1], in [2], in assay [3], in [4], in assay [5] and in [6] was inactive. The outcome in assay [7], in [8], in assay [9], in assay [10], in assay [11] and in assay [12] was inactive. Also, the compound was called inactive in assay [13], in assay [14], in assay [15], in assay [16] and in assay [17].

With `C=CN1CCCC1=O`, the outcome in [1], in assay [2], in assay [3], in assay [4], in assay [5] and in assay [6] was inactive. In addition, the result in assay [7], in assay [8], in [18], in [9], in assay [10] and in [11] was inactive. For the same compound, the result in [12], in [13], in assay [14], in assay [15], in [16] and in assay [17] was inactive.

Turning to `OCC(CO)(CO)CO`, the compound was classed as inactive in assay [1], in assay [2], in assay [3], in assay [4], in assay [5] and in assay [6]. Besides, the compound was classed as inactive in assay [7], in assay [8], in assay [9], in [10], in [11] and in assay [12]. Also, the call in assay [13], in assay [14], in assay [15], in [19], in [16] and in assay [17] was inactive.

Turning to `O=C(O)[C@H](O)[C@@H](O)C(=O)O`, the call in assay [20], in assay [1], in assay [2], in [3], in [6] and in assay [7] was inactive. Also, the result in [8], in assay [18], in assay [9], in assay [11], in assay [12] and in assay [13] was inactive. In addition, the result in assay [14], in [15], in [16] and in assay [17] was inactive.

Take `CC(C)CC(C)O` (stereo not drawn): the result in assay [1], in [2], in [3], in assay [4], in assay [6] and in assay [7] was inactive. In addition, the result in assay [8], in [18], in [9], in assay [10], in assay [11] and in assay [12] was inactive. Further, the compound was classed as inactive in assay [13], in [14], in assay [15], in assay [19], in assay [16] and in assay [17].

As for `NNC(=O)c1ccncc1`, the compound was called inactive in [20], in [1], in [2], in [3], in assay [5] and in assay [6]. For the same compound, the outcome in assay [7], in assay [8], in assay [18], in assay [9], in assay [10] and in assay [11] was inactive. Moreover, the compound was called inactive in assay [12], in assay [13], in [14], in assay [15], in assay [19] and in assay [16]. Also, the result in assay [17] was inactive.

As to `CCCCN1C(=O)[C@@H]([C@H](O)C2CCCCC2)NC(=O)C12CCN(Cc1ccc(Oc3ccc(C(=O)O)cc3)cc1)CC2`, the AC50 in assay [1] was 93.5 µM (active); in assay [7], 75.8 µM (active); in assay [9], 93.5 µM (active); in [10] it was 54 µM (active); in assay [19] it was 31.7 µM (active); in assay [16] it was 52.5 µM (active). Besides, the AC50 in assay [17] was 21.9 µM (active). Moreover, the result in assay [2], in assay [3], in assay [4], in [6], in assay [8] and in [11] was inactive. Besides, the compound was classed as inactive in [12], in assay [13], in assay [14] and in assay [15].
